A number with no mark means an inactive call. Results filed as inconclusive are left out. Entries that show only a call come without a potency. Calls of active or inactive are those of the source. Unless noted, the call rests on the fitted dose curve; in most records, active means well fitted curve in the direction sought with a large enough effect; inconclusive means small, poorly fitted or top-dose-only effect, or another doubt; inactive means no such curve, though single readings can be large; an effect the other way counts as inactive or inconclusive.
Assays:
[1] = target: Arylsulfatase A (Homo sapiens) (UniProt P15289); experiment: qHTS screen for enhancers of Arylsulfatase A (ASA1): LOPAC Validation Assay (AID 720538); further: potency means the concentration at half of the fitted maximal effect
Procedure, shortened: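 MLD patient fibroblasts (SV40, ASA-I179S), 1536-well; adhere 6 hrs; cpd 48h, 37 degree C, 5% CO2; pNCS 0.5mM final in lysis buffer, 14h RT; stop 1N NaOH final; fluor. Ex525/Em598.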

[2] = qHTS for compounds that reverse cellular toxicity of Amyloid beta (A-beta) peptide in yeast: LOPAC Validation Assay (AID 720559)
Procedure, shortened: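 Medium dispensed, compounds pinned, A-beta yeast suspension added; plates held at 30 C for 48 hr; absorbance measured at 600 nm to gauge growth; values scaled between DMSO and FeCl3/clioquinol (equimolar) controls.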

[3] = qHTS for Activators of Parkin Expression: LOPAC Validation Assay (NLuc Reporter) (AID 720572)
Procedure, shortened: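 Parkin promoter-driven FLuc/NLuc neuronal reporter cells; 24 h plating, 7-pt dose response, 24 h at 37 C/5% CO2; FLuc then NanoLuc reagent, 10 min each, luminescence; DMSO/positive control normalized.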

[4] = target: T1, Hexokinase-4 (Homo sapiens) + Glucokinase regulatory protein (Homo sapiens) (UniProt P35557+Q14397); experiment: qHTS assay for inhibitors of recombinant human GCK-GKRP interaction: Diaphorase-coupled assay (AID 743205)
Procedure, shortened: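 25 mM Hepes pH 7.6, 5 mM glucose, 0.4 mM ATP, 4 U/ml G6PDH; 10 nM each GST-GCK/FLAG-GKRP. Kinetic fluorescence read, 1/min × 30 min. Normalized: DMSO ± enzyme = max/min.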

[5] = qHTS Assay for Identifying Gametocytocidal Compounds (AID 743244); further: potency means the concentration at half of the fitted maximal effect;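 on max response: actives lower the fluorescent signal which means gametocytes are killed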; conditions: P. falciparum 3D7 stage III-V gametocytes, alamarBlue, 72 h; max response: active compounds read low
Procedure, shortened: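 Compounds are pinned into medium, gametocytes (stage III–V, 3D7, 20,000 cells/well) added, and plates held 72 h at 37 °C in 5% CO2. AlamarBlue follows for 24 h before fluorescence reading.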

[6] = target: T1, Hexokinase-4 (Homo sapiens) + Glucokinase regulatory protein (Homo sapiens); experiment: qHTS assay for inhibitors of recombinant human GCK-GKRP interaction: HTRF assay (AID 743207)
Procedure, shortened: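 5 nM GST-GCK + 5 nM FLAG-GKRP + 2 uM S6P, pH 7.1 buffer (25 mM Hepes, 2 mM MgCl2, 25 mM KCl, 1 mM DTT, Tween/BSA); pin-transferred cpd; anti-FLAG XL665/anti-GST K; 60 min RT; HTRF.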

[7] = qHTS for Activators of Parkin Expression: LOPAC Validation Assay (FLuc Reporter) (AID 720573; further: potency means the concentration at half of the fitted maximal effect)
Procedure, shortened: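 Cells seeded, 24 h; compounds pinned, 7-pt dose response; 24 h at 37 C/5% CO2; volume reduced; FLuc reagent 10 min RT; luminescence read. Normalization: DMSO = 0, positive control = 100%.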

[8] = target: T1, Hexokinase-4 (Homo sapiens) + Glucokinase regulatory protein (Homo sapiens); experiment: qHTS assay for inhibitors of recombinant human GCK-GKRP interaction: ADP-Glo assay (AID 743206)
Procedure, shortened: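 GST-GCK and FLAG-GKRP (15 nM each in the dispensed mix, with 2 uM S6P) react with 0.4 mM ATP and 5 mM glucose (final) in Hepes pH 7.6 for 60 min at room temperature. ADP is measured by ADP-Glo luminescence.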

[9] = qHTS assay for small molecule agonists of the antioxidant response element (ARE) signaling pathway measured by Nrf2-dependant transcriptional activity - cell viability counter screen (AID 720653; active means well fitted curve in the direction sought with a large enough effect in the repeat runs; an effect the other way counts as inactive or inconclusive); conditions: ARE-bla HepG2 viability, CellTiter-Glo ATP luminescence, 16 h; active compounds read low
Procedure, shortened: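 Cytotoxicity counter screen: intracellular ATP quantified by CellTiter-Glo luminescence in the same ARE-bla HepG2 plates, after 16 h compound exposure and a 2 h beta-lactamase substrate step.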

[10] = qHTS assay for cell viability of HEK293 cells (AID 743288); conditions: ATP luminescence (CellTiter-Glo), 18 h; max response: active compounds read low; further: nearly all actives have a fitted effect of over 50% in size
Procedure, shortened: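 HEK293 parental, 2,000 cells/well; ≥5 h pre-incubation 37 C; pintool compound addition; 18 h, 37 C; CellTiter-Glo 30 min RT; luminescence read.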

[11] = qHTS assay for cell viability of the p53RE-bla HCT-116 cell line (AID 743292); further: nearly all actives have a fitted effect of over 55% in size
Procedure, shortened: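 CellSensor p53RE-bla HCT-116 cells, 4,000/well, preincubated 5 h at 37 C, then exposed to compounds in DMSO for 16 h at 37 C. Viability read as CellTiter-Glo luminescence (intracellular ATP) after 30 min at room temperature.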

Sequence of Arylsulfatase A (Homo sapiens) (P15289 whole entry, looked up): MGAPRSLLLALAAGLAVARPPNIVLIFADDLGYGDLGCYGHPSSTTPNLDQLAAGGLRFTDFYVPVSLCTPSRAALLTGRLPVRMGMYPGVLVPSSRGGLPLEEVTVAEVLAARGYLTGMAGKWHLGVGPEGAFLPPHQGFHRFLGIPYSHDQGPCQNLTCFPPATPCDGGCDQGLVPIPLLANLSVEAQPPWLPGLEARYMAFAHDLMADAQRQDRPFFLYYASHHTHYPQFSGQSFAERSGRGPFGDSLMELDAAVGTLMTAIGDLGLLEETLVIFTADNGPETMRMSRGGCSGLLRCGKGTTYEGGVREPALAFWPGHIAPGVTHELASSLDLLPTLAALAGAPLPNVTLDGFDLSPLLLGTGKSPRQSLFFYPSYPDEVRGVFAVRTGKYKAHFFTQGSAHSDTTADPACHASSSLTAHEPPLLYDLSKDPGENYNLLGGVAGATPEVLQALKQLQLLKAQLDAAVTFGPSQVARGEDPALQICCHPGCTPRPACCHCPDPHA
T1 sequence (P35557 whole entry, looked up): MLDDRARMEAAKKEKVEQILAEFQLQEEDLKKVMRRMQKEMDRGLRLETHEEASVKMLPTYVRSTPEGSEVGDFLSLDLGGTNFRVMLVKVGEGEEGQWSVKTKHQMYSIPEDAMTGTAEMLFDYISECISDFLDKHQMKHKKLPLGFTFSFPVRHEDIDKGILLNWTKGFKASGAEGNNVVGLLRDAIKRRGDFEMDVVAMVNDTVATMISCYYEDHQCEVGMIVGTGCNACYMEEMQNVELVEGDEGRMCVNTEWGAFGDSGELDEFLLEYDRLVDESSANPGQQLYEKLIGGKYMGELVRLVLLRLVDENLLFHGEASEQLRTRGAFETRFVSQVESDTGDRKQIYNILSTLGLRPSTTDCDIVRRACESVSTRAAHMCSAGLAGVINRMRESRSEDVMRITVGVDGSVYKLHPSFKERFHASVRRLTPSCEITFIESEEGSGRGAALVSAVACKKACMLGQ
T1 sequence (Q14397 whole entry, looked up): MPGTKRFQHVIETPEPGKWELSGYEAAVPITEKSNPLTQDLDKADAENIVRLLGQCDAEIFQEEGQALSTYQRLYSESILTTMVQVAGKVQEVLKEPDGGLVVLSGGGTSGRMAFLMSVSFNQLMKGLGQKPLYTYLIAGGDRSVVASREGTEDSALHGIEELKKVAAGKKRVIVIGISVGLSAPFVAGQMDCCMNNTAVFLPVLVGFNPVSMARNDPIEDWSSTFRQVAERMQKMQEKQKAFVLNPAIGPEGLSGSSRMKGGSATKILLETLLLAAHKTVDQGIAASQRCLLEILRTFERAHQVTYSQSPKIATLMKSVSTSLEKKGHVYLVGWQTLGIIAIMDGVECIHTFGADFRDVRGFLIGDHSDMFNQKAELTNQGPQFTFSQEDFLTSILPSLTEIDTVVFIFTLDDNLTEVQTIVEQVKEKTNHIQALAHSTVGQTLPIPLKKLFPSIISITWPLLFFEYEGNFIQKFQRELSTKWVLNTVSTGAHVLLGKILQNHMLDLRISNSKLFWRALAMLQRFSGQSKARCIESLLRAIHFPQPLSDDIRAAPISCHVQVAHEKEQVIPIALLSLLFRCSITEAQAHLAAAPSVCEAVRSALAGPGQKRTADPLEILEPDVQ

Structure (SMILES) | Potency [1] | outcome [2] | Potency [3] | Potency [4] | max response [5] [%] | Potency [6] | Potency [7] | Potency [8] | max response [9] [%] | max response [10] [%] | Potency [11] | Potency [5]
O=C(c1ccc2c(c1)OCCO2)N1CCCCC1 | inactive | inactive | inactive | inactive | 22.1 |  |  |  |  |  |  | 
CC1C(=O)N(C)C(=O)c2nc[nH]c21 (stereo not given) | inactive | inactive | inactive | inactive | 38.8 | inactive |  |  |  |  |  | 
N#CC(=C(\N)Sc1ccccc1N)/C(C#N)=C(/N)Sc1ccccc1N | inactive | inactive |  | inactive | 14.1 | inactive | inactive | inactive |  |  |  | 
O=c1[nH]c2ccccc2c2ccccc12 | inactive | inactive | inactive | inactive | 36 |  | inactive |  |  |  |  | 
C#CCn1c(=O)c2c(ncn2C)n(C)c1=O | inactive | inactive | inactive | inactive | 7.96 | inactive |  | inactive |  |  |  | 
O=c1[nH]c(=S)[nH]c(-c2ccccc2)c1Cc1c(O)ccc2ccccc12 | inactive | inactive |  | inactive | 1.54 |  | inactive | inactive |  |  |  | 
Brc1c(Br)c(Br)c2[nH]cnc2c1Br | inactive | inactive |  | inactive | 7.09 | inactive | inactive | inactive |  |  |  | 
Fc1ccc(CN(C2=NCCN2)c2c(Cl)cccc2Cl)cc1 | inactive | inactive | inactive | inactive | -2.54 | inactive |  | inactive |  |  |  | 
NC(N)=N[C@@H](CCC(=O)O)C(=O)O | inactive | inactive | inactive | inactive | -1.42 | inactive |  | inactive |  |  |  | 
CCCCOC(=O)NS(=O)(=O)c1sc(CC(C)C)cc1-c1ccc(Cn2c(CC)nc3c(C)cc(C)nc32)cc1 | inactive | inactive |  | inactive |  | inactive | inactive | inactive |  |  |  | 
N[C@H](C(=O)O)[C@H](Cc1ccccc1)C(=O)O | inactive | inactive | inactive | inactive |  | inactive |  | inactive |  |  |  | 
CC1CNCCN1S(=O)(=O)c1cccc2cnccc12 (stereo not given) | inactive | inactive |  | inactive | 22.5 |  |  | inactive |  |  |  | 
C[C@H](NC(=O)/C(C#N)=C/c1ccc(O)c(O)c1)c1ccccc1 | inactive | inactive |  | inactive | -11 |  | inactive | inactive |  |  |  | 
CCCC(=O)NCCc1c2n(c3ccc(OC)cc13)CCCc1ccccc1-2 | inactive | inactive | inactive | inactive | 19.4 | inactive |  | inactive |  |  |  | 
Oc1ccc(/C=C/c2ccc(/C=C/c3ccc(O)cc3)c(Br)c2)cc1 | inactive | inactive |  | inactive |  | inactive |  | inactive |  |  |  | 
OC[C@H]1O[C@@H](n2cnc3cncnc32)[C@H](O)[C@@H]1O | inactive | inactive | inactive | inactive | 19.7 | inactive |  | inactive |  |  |  | 
COc1cc(C(O)CO)ccc1O (stereo not given) | inactive | inactive | inactive | inactive |  | inactive |  | inactive |  |  |  | 
CC1=C(/C=C/C(C)=C/C=C/C(C)=C\C(=O)O)C(C)(C)CCC1 | inactive | inactive | inactive | inactive | 17.8 |  |  |  | 3.98 | 0.628 | inactive | 
NCC(O)c1ccc(O)c(O)c1 (stereo not given) | inactive |  |  | inactive |  | inactive |  | inactive |  |  |  | 
NC(=Nc1ccccc1)NC(=O)c1nc(Cl)c(N)nc1N | inactive |  |  | inactive | 12.9 | inactive | 8.2 µM (active) |  |  |  |  | 
Cn1c(=O)c2c(nc(/C=C/c3cccc(Cl)c3)n2C)n(C)c1=O |  | inactive | inactive | inactive |  |  | inactive | inactive |  |  |  | 
CC1=C(C(=O)O)N2C(=O)[C@@H](NC(=O)C(N)C3=CCC=CC3)[C@H]2SC1 (stereo not given in full) | inactive |  | inactive | inactive | 5.72 | inactive | inactive | inactive |  |  |  | 
NS(=O)(=O)c1cccc2c1c([N+](=O)[O-])cc1nc(O)c(O)nc12 | 10.7 µM (active) |  | inactive | inactive | 24.6 | inactive | inactive | inactive |  |  |  | 
COC1(C2=NCCN2)COc2ccccc2O1 (stereo not given) | inactive |  | inactive | inactive | 25.5 | inactive | inactive | inactive |  |  |  | 
CCCCOc1cc(CC2CNC(=O)N2)ccc1OC (stereo not given) | inactive |  | inactive | inactive | 22.4 | inactive | inactive | inactive |  |  |  | 
O=c1cc(O)cc(/C=C/c2ccc(O)c(O)c2)o1 | inactive |  |  | inactive |  | inactive | inactive | inactive |  |  |  | 
N[C@H](C(=O)O)[C@H](O)C(=O)O | inactive |  | inactive | inactive | 13.2 | inactive |  | inactive |  |  |  | 
CCN(CC)CCCCCCCCOC(=O)c1cc(OC)c(OC)c(OC)c1 | inactive |  | inactive | inactive | 31.2 | inactive | inactive | inactive |  |  |  | 
COc1cc(N)c(Cl)cc1C(=O)OCCN1CCCCC1 | inactive |  | inactive | inactive | 4.04 | inactive |  | inactive |  |  |  | 
CN1Cc2sccc2C(c2ccc(O)c(O)c2)C1 (stereo not given) | inactive |  | inactive | inactive |  |  | inactive |  |  |  |  | 0.891 µM (active)

— PubChem BioAssay (NCATS)
